Experimental data published in PubChem BioAssay (NCI).
This is part of a sample that, as a whole, favours compounds with a hit. Of some 79,000 tested, about 15% had one in any assay. Active and inactive are the calls of the source. Cut-off read from the data, not from the text of the source: active = growth inhibition above about 70%; inactive = the rest.

Test: NCI Yeast Anticancer Drug Screen. Data for the mgt1 strain (AID 153)
Details: S. cerevisiae mgt1 mutant growth inhibition; at 11.0 µM; hits give high values
How it was run: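 Read-out: yeast growth inhibition vs vehicle control. Strain mgt1, drawn from a panel altered in DNA damage repair or cell cycle control.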

SMILES | growth inhibition
CCN(CC)CC[n+]1ccc2c(C)c3[nH]c4ccc(O)cc4c3c(C)c2c1 | 0% (inactive)
O=[n+]1c2ccc(Cl)cc2n([O-])c2ccc(Cl)cc21 | 2% (inactive)
CCOP(=O)(OCC)C(Cc1ccccc1)N=C(c1ccccc1)c1ccccc1 (stereo not drawn) | 10% (inactive)
CC[C@@]1(O)C(=O)OCc2c1cc1n(c2=O)Cc2cc3c(N)cccc3nc2-1 | 9% (inactive)
COC1C=COC2(C)Oc3c(C)c(O)c4c(c3C2=O)/C(=N/C2CCC(O)OC2C)C=C(NC(=O)/C(C)=C\C(=O)C2CC2C(O)C(C)C(O)C(C)C(OC(C)=O)C1C)C4=O (stereo not drawn) | -1% (inactive)
COc1cc2c(c(OC)c1OC)-c1c(cc3c(c1OC)OCO3)CC(C)C(C)(O)C2OC(=O)c1ccccc1 (stereo not drawn) | -14% (inactive)
O=c1ssc2ncccc12 | 41% (inactive)
O=C1C2C(C(=O)N1c1ccc(OCc3ccccc3)cc1)C1c3ccccc3C2C2CCCCN21 (stereo not drawn) | -11% (inactive)
COc1ccc(-c2cn(-c3ccc(I)cc3)c3ncnc(N)c23)cc1 | -11% (inactive)
CCOC(=O)C(NC(=O)c1ccccc1)(N1CCN(c2cc3c(cc2F)c(=O)c(C(=O)O)cn3C2CC2)CC1)C(F)(F)F (stereo not drawn) | 0% (inactive)
C/C(=N\O)C1CC2C=C(C#N)C1N(Cc1ccccc1)C2 (stereo not drawn) | -5% (inactive)
CC/C(=C(\c1ccccc1)c1ccc(OCCN(C)C)cc1)c1ccccc1 | 94% (active)
COc1ccccc1N=NC(C(=O)c1ccccc1)C(=O)c1ccccc1 | 4% (inactive)
CC(O)C(O)C(O)C(/C=N\Nc1ccccc1)=N/Nc1ccccc1 (stereo not drawn) | 10% (inactive)
COc1ccc(/C=C2\SC(=S)N(/C=C/c3nc4ccccc4[nH]c3=O)C2=O)cc1OC | 30% (inactive)
N#CN=Nc1cc(Cl)c(N=NC#N)cc1Cl | -6% (inactive)
Cc1ccc(S(=O)(=O)Oc2cc(Cl)c(Cl)cc2Cl)cc1 | -6% (inactive)
c1ccc2c(c1)Oc1cccc3cccc-2c13 | 1% (inactive)
O=C(c1ccc(Cl)cc1Cl)C(Cl)Cl | -13% (inactive)
CC(C)C1=CCC2C(=C1)CCC1C(C)(C(=O)O)CCCC21C (stereo not drawn) (tested in a mixture with another compound) | 6% (inactive)

SMILES | growth inhibition
COc1cc(/C=C2\CCc3ccccc3C2=O)cc(OC)c1OC | -45% (inactive)
CC(=O)[O][Bi]([c]1ccccc1)[c]1ccccc1 | 40% (inactive)
S=C(N/N=C/c1ccccn1)Nc1ccc(Cl)cc1 | 9% (inactive)
COc1cc(CC2CC(c3ccc4c(c3)OCO4)OC2=O)cc(OC)c1OC (stereo not drawn) | 1% (inactive)
CNC1C(OC2C(OC3C(O)C(O)C(N=C(N)N)C(O)C3N=C(N)N)OC(C)C2(O)CO)OC(CO)C(O)C1O (stereo not drawn) | -6% (inactive)
NNC(=O)CCc1ccc2ccc3ccccc3c2c1 | -5% (inactive)
Oc1ccc2ccccc2c1C(c1ccc(Cl)cc1)c1c(O)ccc2ccccc12 | -14% (inactive)
CCCCN(CCCC)CCSc1ccc(Cl)cc1 | -5% (inactive)
CCC(C)COC(=O)c1ccc(N=Cc2ccc(C=Nc3ccc(C(=O)OCC(C)CC)cc3)cc2)cc1 (stereo not drawn) | -4% (inactive)
CC1(C)C(=O)OC(n2cc(F)c(=O)[nH]c2=O)C1=O (stereo not drawn) | 34% (inactive)
O=[N+]([O-])CC(SCc1ccccc1)c1ccc2c(c1)OCO2 (stereo not drawn) | 47% (inactive)
COc1cc2c(cc1[N+](=O)[O-])C(=O)C(Br)(Br)CCC2 | 100% (active)
OCC1OC(OCC(O)C(O)C(O)C(/C=N/Nc2ccccc2)=N/Nc2ccccc2)C(O)C(O)C1O (stereo not drawn) | 11% (inactive)
COc1ccc(N=C2C(=O)Nc3ccc(Br)cc32)cc1 | -5% (inactive)
Cn1c(=O)c2ccccc2c2ccccc21 | -1% (inactive)
CC[n+]1ccc2c(C)c3[nH]c4ccc(O)cc4c3c(C)c2c1 | -16% (inactive)
CC(=O)ON1C(=O)c2cccc3cccc(c23)C1=O | 95% (active)
COc1ccc2ccc3ccccc3c2c1C=O | -7% (inactive)
OC1CCCc2c1cc1ccc3cccc4ccc2c1c34 (stereo not drawn) | 99% (active)

Same assay, conditions: S. cerevisiae mgt1 mutant growth inhibition; at 33.0 µM; hits give high values

SMILES | growth inhibition
CCN(CC)CC[n+]1ccc2c(C)c3[nH]c4ccc(O)cc4c3c(C)c2c1 | 3% (inactive)
O=[n+]1c2ccc(Cl)cc2n([O-])c2ccc(Cl)cc21 | 5% (inactive)
CCOP(=O)(OCC)C(Cc1ccccc1)N=C(c1ccccc1)c1ccccc1 (stereo not drawn) | 86% (active)
CC[C@@]1(O)C(=O)OCc2c1cc1n(c2=O)Cc2cc3c(N)cccc3nc2-1 | 2% (inactive)
COC1C=COC2(C)Oc3c(C)c(O)c4c(c3C2=O)/C(=N/C2CCC(O)OC2C)C=C(NC(=O)/C(C)=C\C(=O)C2CC2C(O)C(C)C(O)C(C)C(OC(C)=O)C1C)C4=O (stereo not drawn) | 29% (inactive)
COc1cc2c(c(OC)c1OC)-c1c(cc3c(c1OC)OCO3)CC(C)C(C)(O)C2OC(=O)c1ccccc1 (stereo not drawn) | -17% (inactive)
O=c1ssc2ncccc12 | 84% (active)
O=C1C2C(C(=O)N1c1ccc(OCc3ccccc3)cc1)C1c3ccccc3C2C2CCCCN21 (stereo not drawn) | 2% (inactive)
COc1ccc(-c2cn(-c3ccc(I)cc3)c3ncnc(N)c23)cc1 | 2% (inactive)
CCOC(=O)C(NC(=O)c1ccccc1)(N1CCN(c2cc3c(cc2F)c(=O)c(C(=O)O)cn3C2CC2)CC1)C(F)(F)F (stereo not drawn) | 1% (inactive)
C/C(=N\O)C1CC2C=C(C#N)C1N(Cc1ccccc1)C2 (stereo not drawn) | -3% (inactive)
CC/C(=C(\c1ccccc1)c1ccc(OCCN(C)C)cc1)c1ccccc1 | 98% (active)
COc1ccccc1N=NC(C(=O)c1ccccc1)C(=O)c1ccccc1 | 96% (active)
CC(O)C(O)C(O)C(/C=N\Nc1ccccc1)=N/Nc1ccccc1 (stereo not drawn) | 47% (inactive)
COc1ccc(/C=C2\SC(=S)N(/C=C/c3nc4ccccc4[nH]c3=O)C2=O)cc1OC | 76% (active)
N#CN=Nc1cc(Cl)c(N=NC#N)cc1Cl | 28% (inactive)
Cc1ccc(S(=O)(=O)Oc2cc(Cl)c(Cl)cc2Cl)cc1 | -9% (inactive)
c1ccc2c(c1)Oc1cccc3cccc-2c13 | 16% (inactive)
O=C(c1ccc(Cl)cc1Cl)C(Cl)Cl | 68% (inactive)
CC(C)C1=CCC2C(=C1)CCC1C(C)(C(=O)O)CCCC21C (stereo not drawn) (tested in a mixture with another compound) | 15% (inactive)

SMILES | growth inhibition
COc1cc(/C=C2\CCc3ccccc3C2=O)cc(OC)c1OC | 6% (inactive)
CC(=O)[O][Bi]([c]1ccccc1)[c]1ccccc1 | 89% (active)
S=C(N/N=C/c1ccccn1)Nc1ccc(Cl)cc1 | 16% (inactive)
COc1cc(CC2CC(c3ccc4c(c3)OCO4)OC2=O)cc(OC)c1OC (stereo not drawn) | 1% (inactive)
CNC1C(OC2C(OC3C(O)C(O)C(N=C(N)N)C(O)C3N=C(N)N)OC(C)C2(O)CO)OC(CO)C(O)C1O (stereo not drawn) | 17% (inactive)
NNC(=O)CCc1ccc2ccc3ccccc3c2c1 | -4% (inactive)
Oc1ccc2ccccc2c1C(c1ccc(Cl)cc1)c1c(O)ccc2ccccc12 | 43% (inactive)
CCCCN(CCCC)CCSc1ccc(Cl)cc1 | -5% (inactive)
CCC(C)COC(=O)c1ccc(N=Cc2ccc(C=Nc3ccc(C(=O)OCC(C)CC)cc3)cc2)cc1 (stereo not drawn) | -6% (inactive)
CC1(C)C(=O)OC(n2cc(F)c(=O)[nH]c2=O)C1=O (stereo not drawn) | 49% (inactive)
O=[N+]([O-])CC(SCc1ccccc1)c1ccc2c(c1)OCO2 (stereo not drawn) | 97% (active)
COc1cc2c(cc1[N+](=O)[O-])C(=O)C(Br)(Br)CCC2 | 99% (active)
OCC1OC(OCC(O)C(O)C(O)C(/C=N/Nc2ccccc2)=N/Nc2ccccc2)C(O)C(O)C1O (stereo not drawn) | 11% (inactive)
COc1ccc(N=C2C(=O)Nc3ccc(Br)cc32)cc1 | 2% (inactive)
Cn1c(=O)c2ccccc2c2ccccc21 | 35% (inactive)
CC[n+]1ccc2c(C)c3[nH]c4ccc(O)cc4c3c(C)c2c1 | -5% (inactive)
CC(=O)ON1C(=O)c2cccc3cccc(c23)C1=O | 97% (active)
COc1ccc2ccc3ccccc3c2c1C=O | -5% (inactive)
OC1CCCc2c1cc1ccc3cccc4ccc2c1c34 (stereo not drawn) | 98% (active)
